# Rows were chosen to be rich in hits. Some 0.92% of all compounds tested hit in one or more screens of this group.
# FEN1 inh-1: human FEN1 inhibition | Recombinant FEN1 flap cleavage, fluorescence, 15 min | Potency, µM (series often up to 114 µM), for the others: at the top dose activity change, negative = inhibition, hits mostly inhibitors | 0.35% of 390,000 active | AID 588795; note: % is set by controls: 0 for no effect and ±100 for the full control effect; nearly all actives have a fitted effect of over 65% in size
#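 With each library titrated from low to high concentration, compounds met 10 nM FEN1 for 15 min at room temperature before 50 nM substrate was added; readings at 0 and 15 min fed four-parameter Hill curve fits.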
# APE1 inh: APE1 (human) endonuclease inhibition. recombinant APE1, TAMRA/BHQ-2 abasic DNA cleavage fluorescence. 0.35% of 350,000 active. Potency, µM (top dose mostly 65.8 µM), inactives show at the top dose activity change, negative = inhibition, most hits filed as inhibitors. AID 2517;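 note: plate controls were vehicle for no effect and reference inhibitor for full effect; nearly all actives have a fitted effect of over 55% in size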
#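 Substrate: short duplex with […] THF abasic site, 5'-TAMRA and 3'-BHQ-2, 50 nM final. APE1 at 0.75 nM, preincubated 15 min RT with compound. Fluorescence increase from first to third read measured activity.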
# TDP1 block: TDP1 (human) enzyme inhibition; Q9NUW8; Potency, µM (doses to about 130 µM), for the others: top-dose activity change, negative = inhibition, hits mostly inhibitors; recombinant TDP1, AlphaScreen DNA substrate cleavage; 0.28% of 350,000 active; note: % is set by controls: 0 for no effect and ±100 for the full control effect; nearly all actives have a fitted effect of over 40% in size
#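 Here, a 5' biotin and 3' phosphotyrosine-FITC DNA oligonucleotide reports Tdp1 activity: intact substrate bridges AlphaScreen beads, while cleavage leaves a 3' phosphate and drops signal. All incubations at room temperature.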
# BLM helicase inh: inhibitors of human Bloom syndrome helicase BLM | 0.2% of 350,000 active | recombinant BLM DNA unwinding, fluorescence dequenching | Potency, µM (series often up to 56.1 µM), for inactives: at the top dose activity change, negative = inhibition, usual class: inhibitors;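 note: plate controls were vehicle for no effect and no enzyme for full effect; nearly all actives have a fitted effect of over 35% in size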
# RECQ1 inh-1: RECQ1 (human) helicase inhibition; P46063; RECQ1 DNA unwinding, red fluorescence kinetic read; Potency, µM (doses to about 57.3 µM), for inactives: top-dose activity, negative = inhibition, most hits filed as inhibitors; 0.54% of 240,000 active;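 note: plate controls were vehicle for no effect and no enzyme for full effect; nearly all actives have a fitted effect of over 30% in size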
# Target sequence (P46063 whole entry, looked up): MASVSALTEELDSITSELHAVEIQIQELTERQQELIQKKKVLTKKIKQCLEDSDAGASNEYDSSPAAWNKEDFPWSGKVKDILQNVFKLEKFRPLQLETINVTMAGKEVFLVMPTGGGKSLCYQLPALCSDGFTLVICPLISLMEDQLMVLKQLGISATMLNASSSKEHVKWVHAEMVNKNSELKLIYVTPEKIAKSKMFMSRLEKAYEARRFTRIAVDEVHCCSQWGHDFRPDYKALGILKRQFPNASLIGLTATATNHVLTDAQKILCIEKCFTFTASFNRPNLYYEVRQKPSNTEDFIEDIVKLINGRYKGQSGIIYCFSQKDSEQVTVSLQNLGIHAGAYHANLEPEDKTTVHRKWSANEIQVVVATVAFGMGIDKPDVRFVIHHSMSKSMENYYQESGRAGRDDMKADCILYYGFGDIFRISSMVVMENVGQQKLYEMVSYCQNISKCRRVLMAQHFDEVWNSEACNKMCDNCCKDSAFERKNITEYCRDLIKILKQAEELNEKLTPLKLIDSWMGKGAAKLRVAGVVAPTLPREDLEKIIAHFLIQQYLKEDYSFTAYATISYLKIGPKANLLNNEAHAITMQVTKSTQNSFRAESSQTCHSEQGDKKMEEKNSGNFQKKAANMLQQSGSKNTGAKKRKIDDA
#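 RECQ1T1 50 nM; forked duplex (20 bp + 30-nt ss tails) 200 nM, ATP 2 mM final; pH 8.0, 2 mM MgCl2, 2.5 ug/ml poly(dI-dC); 15 min compound preincubation; discontinuous kinetic read over 2 h at RT.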
# RECQ1 inh conf: confirmation of human RECQ1 helicase inhibitors | RECQ1 helicase DNA unwinding, fluorescence | shares compounds with RECQ1 inh-1 | Potency, µM (highest dose often 229 µM), inactives show at the top dose activity change, negative = inhibition, actives largely listed as inhibitors | 28% of 610 active | AID 2708; note: % is set by controls: 0 for no effect and ±100 for the full control effect; nearly all actives have a fitted effect of over 45% in size
# RECQ1 ADP FP: displaces ADP in a fluorescence polarization counter-screen for RECQ1 hits; shares compounds with RECQ1 inh-1; ADP fluorescence polarization displacement counterscreen; Potency, µM (series often up to 228 µM), without a hit: at the highest dose activity change, negative = inhibition, hits mostly inhibitors; 27% of 530 active; AID 2711; note: % is set by controls: 0 for no effect and ±100 for the full control effect; nearly all actives have a fitted effect of over 45% in size
# RECQ1 inh-2: blocks human RECQ1 DNA unwinding | shares compounds with RECQ1 inh-1 | recombinant RECQ1 DNA unwinding, red fluorescence | Potency, µM (top dose mostly 119 µM), for inactives: at the top dose activity, negative = inhibition, hits mostly inhibitors | 15% of 1,100 active | AID 504841; note: % is set by controls: 0 for no effect and ±100 for the full control effect; nearly all actives have a fitted effect of over 50% in size
# FEN1 inh-2: FEN1 inhibition, cherry-pick retest | shares compounds with FEN1 inh-1 | 79% of 880 active | FEN1 flap cleavage, TAMRA/BHQ2 fluorogenic DNA substrate | Potency, µM, hits mostly inhibitors; note: nearly all actives have a fitted effect of over 60% in size
# * = called active by the depositor; i = inactive; u = inconclusive; x = no result given; [ ] = another dose, or the depositor's remark. Calls come from the whole dose curve; as a rule, active = well fitted curve in the direction sought with a large enough effect; inconclusive = small, poorly fitted or top-dose-only effect, or another doubt; inactive = no such curve, though single readings can be large; an effect the other way counts as inactive or inconclusive. Potency is the fitted concentration of half-maximal effect.
SMILES,FEN1 inh-1,APE1 inh,TDP1 block,BLM helicase inh,RECQ1 inh-1,FEN1 inh-2,others
O=[N+]([O-])c1ccc(N2CCCCCC2)c2nonc12,u,-54.9%,x,-21.6%,x,42.6*,
C=C1C([C@@]2(C)C(OC(C)=O)CC(=O)O[C@@](C)(COC(C)=O)C2CC(=O)OC)C(OC=O)C(OC(=O)C(OC(C)=O)C(C)CC)[C@]2(C)C(c3ccoc3)CC(=O)C12O (stereo not given in full),x,-4.6%,8.6%,-2.4%,13.9%,x,
O=C1NC(=O)N(Cc2ccccc2)C(=O)/C1=C\c1ccco1,44.7µM*,u,-6.0%,u,u,75.7*,
CCc1ccccc1N1C(=O)/C(=C/c2ccc(N3CCN(C)CC3)o2)C(=O)NC1=S,u,1.0%,-2.6%,-7.9%,-11.8%,x,
Cc1ccc(N2C(=O)NC(=O)/C(=C/c3ccoc3)C2=O)cc1,35.5µM*,1.58µM*,3.16µM*,15.8µM*,12.6µM*,60.1*,
CO/C1=C\C(C)=C\[C@@H](C)[C@@H](O)[C@@H](C)C/C(C)=C/C=C/[C@H](OC)[C@@H]([C@@H](C)[C@@H](O)[C@H](C)[C@@]2(O)C[C@@H](O)[C@H](C)C(C(C)C)O2)OC1=O (stereo not given in full),x,u,16.1%,-13.2%,i,x,
O=C1NC(=S)NC(=O)C1=Cc1cccc2cc3ccccc3cc12,u,-10.1%,-12.7%,-5.2%,-4.2%,x,
Cc1cccn2c(=O)c(/C=C(\C#N)c3nc4ccccc4s3)c(Oc3ccc(F)cc3)nc12,u,x,-8.5%,-4.2%,x,x,
Cn1cccc1/C=C1/C(=O)NC(=O)N(Cc2ccc(F)cc2)C1=O,-6.4%,-9.7%,x,-22.0%,u,x,
Cc1ccc2c(c1Cl)NC(C(=O)O)C1CC(Sc3ccccc3[N+](=O)[O-])C(Cl)C21 (stereo not given),u,-4.0%,1.9%,-15.8%,-27.9%,x,
CN(C)NC(=O)CCC(=O)O,x,14.0%,3.1%,x,-18.0%,x,
C[C@H](N)Cc1ccccc1,x,x,x,-5.1%,x,x,
COc1cccc2c1C(=O)c1c(O)c3c(c(O)c1C2=O)CC(O)(C(C)=NO)CC3OC1CC(N)C(O)C(C)O1 (stereo not given),u,x,x,x,x,30.1*,
CCC12CCN(CC3CC3)CC1Oc1c(C)cccc12 (stereo not given),x,7.5%,x,x,x,x,
CC[N+](C)(CC)CCCCOc1ccc2c(c1)C(=O)c1cc(OCCCC[N+](C)(CC)CC)ccc1-2,u,-5.3%,-5.6%,-29.4%,-13.3%,21.3*,
Cn1cccc1/C=C1/C(=O)NC(=S)N(Cc2ccc(F)cc2)C1=O,-22.9%,u,x,u,25.1µM*,u,
CN1C(=O)CCS(=O)(=O)[C@H]1c1ccc(Cl)cc1,x,-4.7%,11.9%[56.1 µM],2.0%,i,x,
CN(CC(=O)N[C@H](CO)Cc1ccccc1)C(=O)[C@H](CCS(C)=O)NC(=O)[C@@H](N)Cc1ccc(O)cc1 (stereo not given in full),x,-0.3%,6.1%,x,4.9%,x,
C=C(C)[C@]12C[C@@H](C)[C@@]34OC(Cc5ccccc5)(O[C@@H]1[C@@H]3C=C(COC(=O)Cc1cc(I)c(O)c(OC)c1)C[C@]1(O)C(=O)C(C)=C[C@@H]41)O2,x,-3.2%,11.2%,-16.8%,-14.4%,x,
Cn1cccc1/C=C1\C(=O)NC(=O)N(Cc2ccccc2)C1=O,-1.4%,12.0%,5.0%,-19.7%,u,x,
Cc1cccc(N2C(=O)/C(=C/c3ccc(N4CCN(C)CC4)o3)C(=O)NC2=S)c1C,-15.1%,-12.2%,1.3%,-7.9%,-16.7%,84.9*,
Cc1cccn2c(=O)c(C=Nc3ccccc3)c(NCc3ccco3)nc12,u,u,1.0%,-0.3%,u,x,RECQ1 inh-2=12.4%
COC(=O)C1=C(C)NC(C)=C(C(=O)NCCCN2CCC(c3ccccc3)(c3ccccc3)CC2)C1c1ccc([N+](=O)[O-])cc1 (stereo not given),x,-4.7%,18.7%,-7.8%,1.8%,x,
CN1/C(=C\C=C2C(=O)NC(=S)NC2=O)C(C)(C)c2ccccc21,39.8µM*,2.9%,-0.6%,-28.7%,-1.4%,75.7*,
CC1(C)OC(c2ccccc2)=C/C(=C/C=C2C(=O)NC(=S)NC2=O)O1,u,-11.1%,11.9%,22.4µM*,25.1µM*,84.9*,
SMILES,FEN1 inh-1,APE1 inh,TDP1 block,BLM helicase inh,RECQ1 inh-1,FEN1 inh-2,others
CCc1ccc(N2C(=O)NC(=O)/C(=C\C=C\c3ccco3)C2=O)cc1,22.4µM*,u,-1.2%,-1.3%,8.91µM*,x,RECQ1 inh conf=u;RECQ1 ADP FP=50.1µM*
Cc1cccc(Oc2nc3c(C)cccn3c(=O)c2/C=C(\C#N)c2nc3ccccc3s2)c1,u,x,-10.6%,-5.1%,x,67.5*,
O=C1NC(=O)N(c2ccccc2)C(=O)/C1=C\c1ccc([N+](=O)[O-])s1,31.6µM*,u,3.9%,-6.3%,u,19*,
CN1CCC(N(C)c2nc(-c3ccc([N+](=O)[O-])cc3)nc3ccccc23)CC1,35.5µM*,-8.4%,0.0%,23.1%,-5.3%,33.8*,
CCCCC(=O)N/N=C/c1c(O)n(Cc2ccco2)c(=O)[nH]c1=O,-6.5%,-11.4%,4.1%,3.5%,31.6µM*,x,RECQ1 inh-2=-13.3%
O=C(N/N=C/c1c(O)n(Cc2ccco2)c(=O)[nH]c1=O)c1ccccc1O,-18.3%,u,6.5%,-8.9%,u,x,
Cc1ccc(N2C(=O)NC(=O)/C(=C/c3cnn(-c4ccc(C)cc4)c3)C2=O)cc1,3.2%,0.8%,-5.3%,1.2%,-5.3%,x,
CCN(CC)C(=O)c1ccc2c(c1)C1C(Cl)C(Sc3ccccc3[N+](=O)[O-])CC1C(C(=O)O)N2 (stereo not given),u,-11.3%,2.6%,-24.9%,-22.5%,x,RECQ1 inh conf=u;RECQ1 ADP FP=126µM*
CN1C(=O)NC(=O)/C(=C/c2ccc([N+](=O)[O-])s2)C1=O,u,u,-9.3%,-0.6%,u,7.57*,
CCCC[N+](=O)[O-],x,-3.3%,11.6%,x,-15.5%,x,
Oc1cc(Cl)cc(Cl)c1,x,-1.3%,3.7%,x,-4.4%,x,

# Compound activity (PubChem)
